According to PubChem BioAssay (NCI):
Compounds without any hit were thinned out: in the full panel of roughly 79,000, 15% have a hit. The source made the active and inactive calls. No stated cut-off is given here; in the data, active means growth inhibition above about 70%; inactive means the rest.

Key:
[1] = NCI Yeast Anticancer Drug Screen. Data for the rad50 strain (AID 155);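 further: 0% = growth of vehicle-only cultures of the same strain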; conditions: S. cerevisiae rad50 strain growth inhibition, stronger effect = higher value
Outline: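 Cells are treated with compound, grown, and their growth is then scored against vehicle-only cultures of the same repair-deficient yeast strain.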

[2] = NCI Yeast Anticancer Drug Screen. Data for the mec2-1 strain (AID 157); conditions: S. cerevisiae mec2-1 strain, stronger effect = higher value
Outline: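 Vehicle-treated cultures served as reference for growth inhibition of compound-exposed mec2-1 yeast.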

[3] = NCI Yeast Anticancer Drug Screen. Data for the sgs1 mgt1 strain (AID 161);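 further: 0% = growth of cultures given vehicle only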; conditions: S. cerevisiae sgs1 mgt1 strain, stronger effect = higher value
Outline: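 Read-out: growth inhibition vs vehicle controls. Cells: mutant yeast strain deficient in DNA damage repair.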

[4] = NCI Yeast Anticancer Drug Screen. Data for the cln2 rad14 strain (AID 165);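 further: 0% = growth equal to vehicle treated cultures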; conditions: S. cerevisiae cln2 rad14 strain, stronger effect = higher value
Outline: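 Each compound was tested on cln2 rad14 yeast. Inhibition of growth was calculated against vehicle-exposed controls.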

[5] = NCI Yeast Anticancer Drug Screen. Data for the bub3 strain (AID 167); conditions: S. cerevisiae bub3 mutant strain, stronger effect = higher value
Outline: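 Part of a panel of yeast mutants defective in DNA damage repair or cell cycle regulation. Each strain is grown with compound, and inhibition is calculated relative to solvent-treated cultures.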

[6] = NCI Yeast Anticancer Drug Screen. Data for the mlh1 rad18 strain (AID 175); conditions: S. cerevisiae mlh1 rad18 strain growth inhibition, stronger effect = higher value
Outline: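 Vehicle-treated cultures served as the reference for growth inhibition in a yeast strain carrying DNA damage repair alterations exposed to each compound.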

[7] = at 5.0 µM (retest, dose inferred, filed as 0.5)
[8] = at 50.0 µM (retest, dose inferred, filed as 5.0)

SMILES | growth inhibition [1, 7] | growth inhibition [1, 8] | growth inhibition ([1]; at 50.0 µM) | growth inhibition [2, 7] | growth inhibition [2, 8] | growth inhibition ([2]; at 50.0 µM) | growth inhibition [3, 7] | growth inhibition [3, 8] | growth inhibition ([3]; at 50.0 µM) | growth inhibition [4, 7] | growth inhibition [4, 8] | growth inhibition ([4]; at 50.0 µM) | growth inhibition [5, 7] | growth inhibition [5, 8] | growth inhibition ([5]; at 50.0 µM) | growth inhibition [6, 7] | growth inhibition [6, 8] | growth inhibition ([6]; at 50.0 µM)
COC/C=N/Nc1ccc([N+](=O)[O-])cc1 | 90% (active) | 98% (active) | 98.6% (active) | 45% (inactive) | 98% (active) | 98.3% (active) | 90% (active) | 98% (active) | 98% (active) | 46% (inactive) | 98% (active) | 98.5% (active) | 94% (active) | 98% (active) | 99% (active) | 90% (active) | 98% (active) | 98.5% (active)
COC(=O)c1cccc2cccc(C(=O)Nc3ccc(Cl)cc3)c12 | 68% (inactive) | 99% (active) | 90.2% (active) | 67% (inactive) | 100% (active) | 93% (active) | 58% (inactive) | 100% (active) | 92.3% (active) | 42% (inactive) | 99% (active) | 92% (active) | 82% (active) | 82% (active) | 91.9% (active) | 87% (active) | 99% (active) | 90.3% (active)
O=C(O)CCSCc1cc(C(=O)Nc2ccc(/C=C/c3ccc(NC(=O)c4cc(CSCCC(=O)O)c5cccnc5c4O)cc3S(=O)(=O)O)c(S(=O)(=O)O)c2)c(O)c2ncccc12 | 48% (inactive) | 53% (inactive) | 74% (active) | 37% (inactive) | 89% (active) | 61.6% (inactive) | 58% (inactive) | 53% (inactive) | 79.1% (active) | 22% (inactive) | 74% (active) | 45.5% (inactive) | 59% (inactive) | 96% (active) | 78.4% (active) | 52% (inactive) | 92% (active) | 79.5% (active)
CNC(=S)N/N=C/c1nccc(-c2ccccc2)c1C | 4% (inactive) | 93% (active) | 23.8% (inactive) | -2% (inactive) | 96% (active) | 48.9% (inactive) | 3% (inactive) | 96% (active) | 41.8% (inactive) | -9% (inactive) | 94% (active) | 39.1% (inactive) | 2% (inactive) | 94% (active) | -2.75% (inactive) | -3% (inactive) | 93% (active) | 74.7% (active)
CCCCCC/C=C\CCCCCCCCCC1=C(CN2CCN(C)CC2)C(=O)C=C(OC)C1=O | 24% (inactive) | 97% (active) | 89.2% (active) | 24% (inactive) | 98% (active) | 91.8% (active) | 99% (active) | 98% (active) | 90.3% (active) | 97% (active) | 98% (active) | 89.2% (active) | 99% (active) | 98% (active) | 91% (active) | 54% (inactive) | 97% (active) | 88.8% (active)
Clc1cccc(N2CCN(c3c4c(nc5ccccc35)CCCCC4)CC2)c1 | 81% (active) | 94% (active) | 93% (active) | 93% (active) | 99% (active) | 95.5% (active) | 87% (active) | 96% (active) | 95.2% (active) | 28% (inactive) | 89% (active) | 93.2% (active) | 73% (active) | 93% (active) | 92.1% (active) | 92% (active) | 95% (active) | 93.9% (active)
